Screening results (PubChem BioAssay)
Sm TGR inh: inhibitors of Schistosoma mansoni thioredoxin glutathione reductase; Potency, µM (highest dose often 114 µM), without a hit: top-dose activity change, negative = inhibition, hits mostly inhibitors; 360,000 compounds, 3% hits; purified TGR, DTNB reduction, TNB absorbance 405 nm; Q962Y6; AID 485364; also: potency is read from the fitted curve at half-maximal effect; nearly all actives have a fitted effect of over 60% in size
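TGR 20 nM + NADPH 100 uM (dispensed conc.), cpd preinc 15 min RT; start with NADPH (500 uM addition) then DTNB (15 mM addition). Kinetic TNB absorbance, 405 nm filter. Four-parameter Hill fit across titration.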
FBPA Giardia inh: Giardia lamblia aldolase inhibition; A8B2U2; purified Giardia FBPA; Potency, µM (top dose mostly 59.6 µM), without a hit: at the top dose activity, negative = inhibition, actives largely listed as inhibitors; 290,000 compounds, 0.71% hits; also: potency is read from the fitted curve at half-maximal effect; nearly all actives have a fitted effect of over 55% in size
Target sequence (A8B2U2 whole entry, looked up): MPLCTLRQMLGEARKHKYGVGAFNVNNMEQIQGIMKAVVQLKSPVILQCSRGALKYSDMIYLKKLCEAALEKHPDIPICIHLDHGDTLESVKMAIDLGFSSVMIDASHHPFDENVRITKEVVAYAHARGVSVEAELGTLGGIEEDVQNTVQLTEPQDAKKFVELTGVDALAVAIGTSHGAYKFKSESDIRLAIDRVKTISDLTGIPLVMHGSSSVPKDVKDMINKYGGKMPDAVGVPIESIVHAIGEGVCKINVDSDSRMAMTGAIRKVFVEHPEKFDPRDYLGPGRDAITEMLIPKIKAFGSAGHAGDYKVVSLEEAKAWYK
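Giardia FBPA (40 nM reagent) was preincubated 10 min at RT with compound (up to 57.5 uM final), then substrate plus GAPDH/TPI/NAD/arsenate coupling system with diaphorase/resazurin was added; resorufin fluorescence (525/598 nm) was read after 20 min.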
HCMV antiviral: inhibitors of human cytomegalovirus; HFF cells, HCMV-luciferase reporter, 72 h; active compounds read low; activity change, negative = inhibition, % at 57.5 µM; 410,000 compounds, 4.5% hits; AID 1259415; in the data active = activity change below about -60%; inconclusive = no clear call, values can overlap the other calls; inactive = above about -39%
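Screen run at 2 compound doses on HFFs infected with reporter HCMV, MOI 1 PFU/cell. Luciferase activity from cell lysates at 72 h post infection gave inhibition relative to buffer-only and Salinomycin wells.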
Tb PYK inh: inhibitors of Trypanosoma brucei pyruvate kinase | TbPYK enzyme, Kinase-Glo Plus ATP luminescence, 45 min | Q57TT1 | Potency, µM (top dose mostly 76.8 µM), without a hit: at the highest dose activity, negative = inhibition, most hits filed as inhibitors | 410,000 compounds, 0.12% hits; also: potency is read from the fitted curve at half-maximal effect; nearly all actives have a fitted effect of over 50% in size
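Assay buffer: 50 mM TEA pH 7.2, 100 mM KCl, 10 mM MgCl2, 0.05% BSA, 0.01% Tween-20. Pyruvate kinase from T. brucei plus substrate met compound, then ADP (130 uM final). Luminescence was read post 45 min RT.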
FMDV inh: antivirals against foot and mouth disease virus; FMDV antiviral cell-based qHTS; Potency, µM (series often up to 57.9 µM), inactives show top-dose activity change, negative = inhibition, usual class: inhibitors; 410,000 compounds, 1.2% hits; AID 1159524; calls by dose curve; tested in HEK293T cells; also: read-out not given here; potency is read from the fitted curve at half-maximal effect; nearly all actives have a fitted effect of over 45% in size
RE007 growth inh: less growth of the S. pombe RE007 Vpr strain; S. pombe RE007 Vpr strain, BacTiter-Glo ATP luminescence, 24 h; Potency, µM (doses to about 92.2 µM), for inactives: at the top dose activity change, negative = less growth, usual class: inhibitors; 360,000 compounds, 0.21% hits; AID 651644; active = well fitted falling curve with a large enough effect; inconclusive = small, poorly fitted or top-dose-only effect; inactive = no such curve, though single readings can be large or run the other way; also: potency is read from the fitted curve at half-maximal effect; nearly all actives have a fitted effect of over 50% in size
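Fission yeast RE007 carrying one integrated HIV-1 vpr copy, seeded at OD 0.01 in PMG+AL medium with 23 nL pinned compound. Grown 24 h at 30 degrees; viability read by BacTiter-Glo luminescence after 5 min.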
Active calls of the source: *; ? = inconclusive; · = no result given; ! = repeats disagree; [ ] = remark or other dose. A selection: hits, their analogues and other compounds. The true share with any hit is near 7.7%. Unless noted, calls follow the shape of the dose curve; as a rule, active = well fitted curve in the direction sought with a large enough effect; inconclusive = small, poorly fitted or top-dose-only effect, or another doubt; inactive = no such curve, though single readings can be large; an effect the other way counts as inactive or inconclusive. % is scaled to controls: 0 for no effect and ±100 for the full control effect.

SMILES | Sm TGR inh | FBPA Giardia inh | HCMV antiviral | Tb PYK inh | FMDV inh | RE007 growth inh
O=C(Nc1cccc(F)c1)/C(=C/c1ccco1)NC(=O)c1ccco1 | 45µM* | · | -36 | -24% | 0% | 7%
Cc1ccc(NC(=O)CN2C(=O)COc3ccc(S(=O)(=O)NC4CCCC4)cc32)c(Cl)c1 | 2% | · | 1 | 4% | 36% | ·
CCOC(=O)c1c(NC(=O)/C=C/c2ccc(C)cc2)sc2c1CCCC2 | 3% | · | -2 | -3% | 4% | ·
CCCCNc1c(-c2ccc(SC3CCCCC3)c(OC)c2)nc2ccc(C)cn12 | · | · | -71*! | 0% | 28µM*! | ?
COc1cc(C(=O)N2CCCC(c3nc(-c4cccs4)no3)C2)cc(OC)c1OC (stereo not given) | 4% | 6% | 6 | -17% | -1% | 4%
CN(Cc1nccn1C)C(=O)c1cc(COc2cccc(C(F)(F)F)c2)on1 | -23% | · | -16 | -6% | 19% | -6%
CCCCCCCCCCCCCCCC(=O)OCC(COP(=O)(O)O)OC(=O)CCCCCCCCCCCCCCC (stereo not given) | · | 2% | · | · | -13%[6.7 µM] | ·
O=C(CSc1nc2scc(-c3ccco3)c2c(=O)n1-c1ccccc1)NCC1CCCO1 (stereo not given) | 3.2µM* | -22% | 17 | · | -14% | 26%[3.69 µM]
Cc1ccc(NC(=O)CC2SC3=NCCCN3C2=O)c(C)c1 (stereo not given) | 2.8µM* | -24% | 6 | 9% | 17% | ?
O=C(Nc1cccc(Br)c1)Nc1nc2c(s1)CCCCCC2 | 10% | · | -86* | -8% | -4% | ·
C=CCCCCCCCCC(=O)OC | · | · | · | -6% | · | ·
Cc1nn(C)cc1CN(C)C(=O)c1cc2nc(-c3ccco3)cc(C(F)(F)F)n2n1 | 35µM* | -20% | -17 | 1% | 0% | 8%
CCCCNC(=S)Nc1ccc([N+](=O)[O-])cc1 | ? | 1% | -75* | -15% | 17% | -11%
Cc1ccc(C)c(NC(=O)CSc2n[nH]c(-c3ccncc3)n2)c1 | -1% | -13% | 38 | -1% | -2% | -1%
CC(C)(C)c1ccc(C2Sc3ccccc3NC3=C2C(=O)c2ccccc23)cc1 (stereo not given) | -3% | · | -104* | -6% | ? | ·
COc1cc(OC)cc(-c2cc3nc(C)c(CCC(=O)Nc4ccc(C(C)=O)cc4)c(C)n3n2)c1 | 7% | · | ? | -9% | ? | ·
COc1ccc(-c2c(C)sc(NC(=O)c3ccnn3C)c2C#N)cc1 | -1% | -6% | -89* | -1% | ? | 42%
COc1cccc(CNC(=O)CN2c3cccc4cccc(c34)S2(=O)=O)c1 | -11% | · | -88* | -5% | 0% | 0%
CN(C)S(=O)(=O)c1cccc(CSCc2cccc(S(=O)(=O)N(C)C)c2)c1 | -11% | 7% | -92* | 6% | ? | -4%
CON(C)C(=O)/C=C/[C@H](CC1CCCC1)NC(=O)C(F)(F)F | · | · | -10 | · | · | ·
CCOC(=O)[C@]12Cc3cc(OC)ccc3[C@H]1N(CC(=O)OC)C(=O)c1cc(OC)ccc12 | · | · | -107* | 1% | 14µM* | -1%
COC(=O)[C@@]1(Cc2ccc(F)cc2)[C@@H]2C(=CC(=O)[C@H]2CC(=O)C(=O)N(C)C)CN1C(=O)c1ccccc1 | · | 1% | · | · | · | ·
CC(=O)N1CCC2(CC1)CC(=O)c1cc(OCC(=O)NCc3ccco3)ccc1O2 | 25µM* | 3% | 7 | -11% | 12% | 5%
O=C(Nc1nc2n(n1)C(c1ccccc1)C=C(c1ccc(Cl)cc1)N2)c1ccco1 (stereo not given) | 14µM* | · | 6 | 3% | 0% | ·
CCOC(=O)N1CCN(c2nc3c(C)cccn3c(=O)c2C=O)CC1 | 40µM* | -1% | -23 | 0% | -4% | -6%
SMILES | Sm TGR inh | FBPA Giardia inh | HCMV antiviral | Tb PYK inh | FMDV inh | RE007 growth inh
COc1ccc(OCC(O)CN(C)C(=O)/C=C/c2cccc([N+](=O)[O-])c2)cc1 (stereo not given) | · | -2% | -78* | -2% | -23% | -9%
Cc1cccc(NC(=O)CSc2nc3ccccc3c3nc(CCc4c(C)n[nH]c4C)nn23)c1 | -1% | · | -82*! | -1% | ? | 6%
CCN1C(=O)[C@H]2[C@@H](c3ccc(-c4ccc(Cl)c(Cl)c4)cc3)N[C@@](C)(C(=O)OC)[C@H]2C1=O | ? | · | -8 | -8% | ? | 0%
Cc1ccc(-c2nnc(Nc3ccc(C(=O)N(C)C)cc3)c3ccccc23)cc1S(=O)(=O)N(C)C | 0% | · | -29 | -2% | -26% | ·
Cc1ccc2cc(/C=C(\C#N)C(N)=O)c(N3CCCCC3)nc2c1 | -15% | -1% | 0 | -4% | -16% | -10%
COc1ccc(NC(=O)c2cc(S(=O)(=O)N3CCCCC3)ccc2OC)cc1 | -13% | 4% | -73* | 1% | 15% | -6%
Nc1[nH]c(=O)ncc1-c1ccc([N+](=O)[O-])cc1 | · | · | -16 | · | · | ·
CCOc1ccc(C2c3c(oc4ccccc4c3=O)C(=O)N2c2nnc(C)s2)cc1OC (stereo not given) | 2% | · | 19 | 1% | -12% | ·
COc1cccc([C@@H]2Oc3ccc(Br)cc3C[C@H]2OC(=O)Nc2ccc(C)c(Br)c2)c1 | · | 0% | · | · | · | ·
COc1ccc(C(C)=O)cc1COC(=O)CSCC(=O)Nc1ccc(C)cc1 | 35µM* | · | -16 | 5% | 1% | -19%
CO/N=C/NC(=O)NOCc1c(Cl)cccc1Cl | 5% | -1% | -104* | 3% | 0% | -5%
N=c1n(CC(=O)c2ccc([N+](=O)[O-])cc2)c2ccccc2n1Cc1ccc(Cl)cc1 | -4% | -2% | -13 | -2% | -2% | -7%
CCN(C(=O)CSc1ncc2c(n1)-c1cc(Cl)ccc1N(Cc1ccccc1)S2(=O)=O)c1cccc(C)c1 | 1% | · | 11 | -8% | 7% | ·
O=C(O)c1ccc(-n2ncc(Cl)c(Cl)c2=O)cc1 | · | · | · | 0% | ? | 14%
C[C@H]1COc2cccc(N3CCCC3)c2S(=O)(=O)N1 | · | · | -16 | · | · | ·
O=c1oc2ccc3ccccc3c2cc1-c1nnc(Nc2cccc(F)c2)s1 | 4% | · | ? | 26% | -19% | ·
COc1ccc(-c2nc3n(n2)C(=O)CC(c2ccco2)S3)cc1 (stereo not given) | 18µM* | -7% | · | -20% | 4% | 5%
Cc1ccc(-n2c(-c3ccc(Cl)cc3)c[n+]3c2CCC3)cc1 | 14% | 4% | -91* | -2% | ? | 10%
COc1ccc2c(c1)CC/C(=C\C=C\c1ccccc1)C2=O | 45µM* | ? | -10 | -5% | 0% | -13%
COc1ccc(Br)cc1CN(C)C(C)C(=O)Nc1cccc(C(C)=O)c1 (stereo not given) | 22µM* | 6% | -5 | -3% | ? | 2%
